# Test results as given in the supplement of paper PMC10849652.
# Of roughly 7,900 targets only a part is listed; those with a hit were picked by preference. About 0.6% of all pairs of compound and target were hits. Values without a mark were called inactive.
# Columns and labels:
# Experiment in all cases: log2 fold change, soluble protein after heating vs DMSO (PISA); higher = thermal stabilisation; K562 cells, 10 uM, 30 min; active = over 0.2 and 3.5 SD of the protein, either way, in both replicates (recomputed)
# [1] = compound: C1=CC=C(C=C1)[C@H](COC2=CC3=C(C=C2)NC(=O)N3)NC(=O)C4=CC=CN(C4=O)CC5=CC(=C(C=C5)F)F
# Method in brief: (§1)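 Quantification of soluble protein used TMTpro 16plex LC-MS/MS, with channel sums equalised. Samples were the supernatant after 21,000xg for 90 min of pooled aliquots from K562 cells (2×10^6 cells/mL) treated with 10 μM compound for 30 min, heated for 3 min over 48°C-58°C, and extracted in PBS with 0.5% NP-40 at 4°C. Values, from duplicates, describe thermal stability against control samples on a log2 fold-change scale.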
# [2] = compound: CC1=C(SC2=C1C(=N[C@H](C3=NN=C(N32)C)CC(=O)N)C4=CC=C(C=C4)Cl)C
# Method in brief: as §1
# [3] = compound: Cc1sc2c(c1C)C(c1ccc(Cl)cc1)=N[C@@H](CC(=O)OC(C)(C)C)c1nnc(C)n1-2
# Method in brief: as §1
# [4] = compound: c1ccc([C@@H]2C[C@H]2NC2CCNCC2)cc1
# Method in brief: as §1
# [5] = compound: CC1=C2C(=CC=C1)N=C(N(C2=O)C3=CC=CC=C3C)CN4C=NC5=C(N=CN=C54)N
# Method in brief: as §1
# Sequence of UniProt Q9H444 (Q9H444 whole entry, looked up): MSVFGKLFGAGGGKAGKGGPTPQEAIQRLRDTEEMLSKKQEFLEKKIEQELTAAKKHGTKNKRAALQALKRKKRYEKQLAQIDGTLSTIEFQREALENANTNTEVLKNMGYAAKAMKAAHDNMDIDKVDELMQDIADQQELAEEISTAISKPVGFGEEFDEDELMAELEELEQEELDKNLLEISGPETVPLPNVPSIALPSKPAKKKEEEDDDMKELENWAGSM
# Sequence of UniProt Q8WUD6 (Q8WUD6 whole entry, looked up): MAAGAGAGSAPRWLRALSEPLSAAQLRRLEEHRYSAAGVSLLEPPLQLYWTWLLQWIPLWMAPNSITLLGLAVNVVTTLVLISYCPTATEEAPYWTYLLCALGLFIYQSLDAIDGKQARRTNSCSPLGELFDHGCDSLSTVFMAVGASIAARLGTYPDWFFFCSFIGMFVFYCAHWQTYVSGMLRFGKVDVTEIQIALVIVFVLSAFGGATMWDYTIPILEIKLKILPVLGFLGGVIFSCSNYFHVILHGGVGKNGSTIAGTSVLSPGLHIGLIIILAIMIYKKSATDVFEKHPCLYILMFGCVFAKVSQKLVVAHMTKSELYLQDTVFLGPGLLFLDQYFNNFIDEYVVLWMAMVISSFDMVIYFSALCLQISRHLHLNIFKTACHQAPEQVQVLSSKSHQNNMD
# Sequence of UniProt Q00537 (Q00537 whole entry, looked up): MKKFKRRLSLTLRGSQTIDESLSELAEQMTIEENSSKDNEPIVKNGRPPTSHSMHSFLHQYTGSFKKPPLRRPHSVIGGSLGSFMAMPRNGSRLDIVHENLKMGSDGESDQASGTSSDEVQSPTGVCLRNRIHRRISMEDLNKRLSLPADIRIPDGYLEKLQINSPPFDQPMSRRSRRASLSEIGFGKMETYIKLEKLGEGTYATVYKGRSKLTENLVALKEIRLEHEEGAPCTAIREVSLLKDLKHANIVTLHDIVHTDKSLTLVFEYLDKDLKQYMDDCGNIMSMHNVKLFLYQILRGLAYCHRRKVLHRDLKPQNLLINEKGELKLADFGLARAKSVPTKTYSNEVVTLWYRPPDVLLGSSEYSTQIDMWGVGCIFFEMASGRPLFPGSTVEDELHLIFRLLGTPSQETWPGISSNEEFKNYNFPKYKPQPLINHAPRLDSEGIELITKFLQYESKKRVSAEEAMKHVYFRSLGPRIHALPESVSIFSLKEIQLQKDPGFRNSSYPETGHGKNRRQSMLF
# Sequence of UniProt P23786 (P23786 whole entry, looked up): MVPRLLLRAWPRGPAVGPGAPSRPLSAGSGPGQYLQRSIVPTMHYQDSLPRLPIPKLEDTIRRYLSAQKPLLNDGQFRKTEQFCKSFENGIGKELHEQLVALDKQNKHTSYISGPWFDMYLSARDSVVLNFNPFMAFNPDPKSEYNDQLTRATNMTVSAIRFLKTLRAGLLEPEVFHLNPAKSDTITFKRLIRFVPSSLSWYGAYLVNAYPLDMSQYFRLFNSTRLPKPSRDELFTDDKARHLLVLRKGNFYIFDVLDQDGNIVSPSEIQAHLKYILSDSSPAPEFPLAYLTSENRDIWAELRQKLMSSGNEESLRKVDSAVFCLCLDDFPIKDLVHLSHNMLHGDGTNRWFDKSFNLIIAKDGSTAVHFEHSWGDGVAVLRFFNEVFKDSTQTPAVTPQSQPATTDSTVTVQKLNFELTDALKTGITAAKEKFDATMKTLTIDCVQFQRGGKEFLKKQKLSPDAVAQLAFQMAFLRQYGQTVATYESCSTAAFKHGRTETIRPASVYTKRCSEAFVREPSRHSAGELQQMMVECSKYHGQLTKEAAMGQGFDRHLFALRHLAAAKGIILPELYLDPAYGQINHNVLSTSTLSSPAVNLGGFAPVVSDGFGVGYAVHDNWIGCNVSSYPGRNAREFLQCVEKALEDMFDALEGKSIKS
# Sequence of UniProt Q14061 (Q14061 whole entry, looked up): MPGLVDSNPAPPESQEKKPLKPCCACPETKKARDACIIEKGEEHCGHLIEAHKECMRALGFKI
# Sequence of UniProt O75208 (O75208 whole entry, looked up): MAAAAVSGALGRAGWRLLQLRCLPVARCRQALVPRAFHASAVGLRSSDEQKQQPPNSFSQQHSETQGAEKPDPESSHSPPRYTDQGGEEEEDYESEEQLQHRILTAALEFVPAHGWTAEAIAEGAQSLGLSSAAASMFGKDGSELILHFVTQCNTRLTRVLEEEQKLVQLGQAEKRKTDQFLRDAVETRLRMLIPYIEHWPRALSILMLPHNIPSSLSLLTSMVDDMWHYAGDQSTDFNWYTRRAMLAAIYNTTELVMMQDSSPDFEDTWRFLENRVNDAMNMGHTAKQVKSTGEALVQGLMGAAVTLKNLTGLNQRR
# Sequence of UniProt P46109 (P46109 whole entry, looked up): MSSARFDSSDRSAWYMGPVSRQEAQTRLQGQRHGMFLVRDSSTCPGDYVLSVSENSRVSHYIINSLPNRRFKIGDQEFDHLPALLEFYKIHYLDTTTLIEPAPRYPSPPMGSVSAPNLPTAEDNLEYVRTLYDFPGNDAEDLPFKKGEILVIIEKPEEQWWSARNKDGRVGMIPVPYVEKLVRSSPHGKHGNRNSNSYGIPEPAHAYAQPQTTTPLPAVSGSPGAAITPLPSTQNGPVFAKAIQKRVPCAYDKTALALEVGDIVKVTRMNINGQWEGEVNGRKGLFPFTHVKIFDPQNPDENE
# Sequence of UniProt Q9ULV3 (Q9ULV3 whole entry, looked up): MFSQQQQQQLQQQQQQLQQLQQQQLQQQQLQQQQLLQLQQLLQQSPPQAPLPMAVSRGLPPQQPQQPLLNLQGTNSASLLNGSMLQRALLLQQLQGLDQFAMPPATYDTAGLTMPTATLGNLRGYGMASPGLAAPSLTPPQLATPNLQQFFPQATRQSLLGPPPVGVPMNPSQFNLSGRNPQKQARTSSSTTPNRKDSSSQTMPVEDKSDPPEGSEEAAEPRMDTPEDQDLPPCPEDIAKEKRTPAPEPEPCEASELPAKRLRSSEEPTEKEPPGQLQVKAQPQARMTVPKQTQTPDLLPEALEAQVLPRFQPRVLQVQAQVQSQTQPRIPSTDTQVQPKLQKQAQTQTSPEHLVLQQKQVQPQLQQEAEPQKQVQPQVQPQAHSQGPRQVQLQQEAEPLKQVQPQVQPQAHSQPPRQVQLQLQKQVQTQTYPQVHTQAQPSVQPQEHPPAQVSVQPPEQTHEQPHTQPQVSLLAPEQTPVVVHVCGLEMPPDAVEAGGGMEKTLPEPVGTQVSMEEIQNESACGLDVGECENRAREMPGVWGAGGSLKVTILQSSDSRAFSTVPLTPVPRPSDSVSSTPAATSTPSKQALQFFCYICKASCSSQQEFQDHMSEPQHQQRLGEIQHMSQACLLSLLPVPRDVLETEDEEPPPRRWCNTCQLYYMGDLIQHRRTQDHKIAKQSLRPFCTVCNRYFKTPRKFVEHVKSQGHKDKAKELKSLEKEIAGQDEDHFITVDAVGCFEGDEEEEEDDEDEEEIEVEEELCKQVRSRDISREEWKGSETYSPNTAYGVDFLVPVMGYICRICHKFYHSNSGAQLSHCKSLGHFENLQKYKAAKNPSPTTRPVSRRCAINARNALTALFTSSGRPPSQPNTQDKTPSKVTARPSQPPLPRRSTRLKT
# Sequence of UniProt Q9HCH3 (Q9HCH3 whole entry, looked up): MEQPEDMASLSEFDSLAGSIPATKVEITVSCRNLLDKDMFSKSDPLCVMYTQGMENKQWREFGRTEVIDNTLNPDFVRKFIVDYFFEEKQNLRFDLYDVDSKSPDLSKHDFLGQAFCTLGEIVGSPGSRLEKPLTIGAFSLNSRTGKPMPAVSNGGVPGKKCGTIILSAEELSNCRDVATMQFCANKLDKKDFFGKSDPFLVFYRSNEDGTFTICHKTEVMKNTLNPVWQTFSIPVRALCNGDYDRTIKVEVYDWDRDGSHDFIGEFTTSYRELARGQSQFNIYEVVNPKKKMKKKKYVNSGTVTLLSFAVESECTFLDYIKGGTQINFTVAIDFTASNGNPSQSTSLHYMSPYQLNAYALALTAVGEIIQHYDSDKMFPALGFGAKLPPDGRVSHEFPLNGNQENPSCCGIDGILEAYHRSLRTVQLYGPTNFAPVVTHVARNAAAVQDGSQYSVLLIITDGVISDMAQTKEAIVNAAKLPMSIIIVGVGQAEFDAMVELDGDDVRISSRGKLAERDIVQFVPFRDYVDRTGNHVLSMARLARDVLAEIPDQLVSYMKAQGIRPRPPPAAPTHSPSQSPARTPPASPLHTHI
# Sequence of UniProt Q9Y6K0 (Q9Y6K0 whole entry, looked up): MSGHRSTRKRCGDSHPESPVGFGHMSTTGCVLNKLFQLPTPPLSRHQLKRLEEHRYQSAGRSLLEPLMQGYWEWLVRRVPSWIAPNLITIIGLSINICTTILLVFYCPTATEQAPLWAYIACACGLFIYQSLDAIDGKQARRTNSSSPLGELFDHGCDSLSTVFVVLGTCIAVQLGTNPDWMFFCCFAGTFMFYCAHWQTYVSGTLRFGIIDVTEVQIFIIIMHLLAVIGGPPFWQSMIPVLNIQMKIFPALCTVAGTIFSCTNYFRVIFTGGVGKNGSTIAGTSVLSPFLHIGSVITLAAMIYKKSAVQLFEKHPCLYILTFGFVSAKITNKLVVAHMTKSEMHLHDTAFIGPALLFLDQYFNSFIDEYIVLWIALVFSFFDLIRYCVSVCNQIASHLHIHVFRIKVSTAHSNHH
# Sequence of UniProt P42575 (P42575 whole entry, looked up): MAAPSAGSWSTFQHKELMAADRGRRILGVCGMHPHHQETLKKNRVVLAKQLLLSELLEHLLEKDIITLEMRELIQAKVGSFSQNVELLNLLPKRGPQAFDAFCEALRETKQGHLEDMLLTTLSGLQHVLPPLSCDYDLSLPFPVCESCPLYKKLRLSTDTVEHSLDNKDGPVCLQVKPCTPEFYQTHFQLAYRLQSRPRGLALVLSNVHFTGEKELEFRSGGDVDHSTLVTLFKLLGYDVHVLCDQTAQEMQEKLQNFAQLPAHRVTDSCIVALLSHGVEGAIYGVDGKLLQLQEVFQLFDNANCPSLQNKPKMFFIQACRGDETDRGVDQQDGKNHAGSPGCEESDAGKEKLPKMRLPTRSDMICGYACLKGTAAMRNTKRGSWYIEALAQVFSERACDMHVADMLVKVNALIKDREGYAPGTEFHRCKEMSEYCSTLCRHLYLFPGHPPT
# Sequence of UniProt A8MTT3 (A8MTT3 whole entry, looked up): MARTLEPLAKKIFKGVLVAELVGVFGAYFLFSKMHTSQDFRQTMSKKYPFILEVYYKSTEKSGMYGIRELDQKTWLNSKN
Target,log2 fold change [1],log2 fold change [2],log2 fold change [3],log2 fold change [4],log2 fold change [5]
CCDC167 (UniProt Q9P0B6),0.153,-0.037,-0.124,0.073,–
CLN5 (UniProt O75503),-0.003,-0.007,0.057,-0.296,–
CDK5RAP3 isoform 4 (UniProt Q96JB5),-0.042,0.054,0,-0.05,0.099
CREB3L2 (UniProt Q70SY1),0.331,-0.15,-0.143,-0.247,0.296
CLASP2 isoform 3 (UniProt O75122),-0.065,0.053,-0.024,-0.014,0.091
CPT2 (UniProt P23786),-0.402,0.19,-0.017,-0.026,0.155
CDK13 (UniProt Q14004),0.031,0.019,0.161,-0.004,-0.017
CCND3 (UniProt P30281),-0.105,-0.015,0.033,0.053,0.121
CDC42BPB (UniProt Q9Y5S2),-0.114,-0.031,0.025,-0.004,0.009
CPQ (UniProt Q9Y646),0.045,-0.077,-0.031,0.084,-0.078
CDK5RAP1 (UniProt Q96SZ6),0.056,0.029,0.028,-0.023,0.149
CIZ1 (UniProt Q9ULV3),0.021,0.047,0.062,0.029,0.025
CDK9 isoform 2 (UniProt P50750),-0.007,-0.03,0.089,0,0
CBS (UniProt P35520),-0.029,0.07,-0.014,-0.026,0.016
CEPT1 (UniProt Q9Y6K0),-0.064,0.105,-0.121,-0.054,0.074
CRKL (UniProt P46109),0.01,0.041,0.016,-0.002,0.032
CHAMP1 (UniProt Q96JM3),-0.073,0.044,-0.051,-0.006,0.022
CLPP (UniProt Q16740),0.037,0.153,-0.124,0.008,0.093
CDK4 (UniProt P11802),0.012,0.128,–,-0.165,0.119
CCNC (UniProt P24863),-0.139,-0.172,–,-0.037,0.01
CSNK1D (UniProt P48730),-0.08,-0.067,-0.011,-0.015,-0.192
CDK17 isoform 2 (UniProt Q00537),-0.095,-0.006,–,-0.083,-0.049

Target,log2 fold change [1],log2 fold change [2],log2 fold change [3],log2 fold change [4],log2 fold change [5]
CASC3 (UniProt O15234),0.02,0.044,0.244,0.025,0.015
CLCN3 isoform 2 (UniProt P51790),0.044,-0.006,-0.021,0.013,-0.014
COQ9 (UniProt O75208),-0.068,-0.025,-0.081,0.036,0.053
CDKN1B (UniProt P46527),-0.009,-0.029,–,-0.004,-0.036
C16orf58 (UniProt Q96GQ5),0.023,0.025,-0.042,0.013,0.088
CHMP4B (UniProt Q9H444),-0.015,-0.004,0.056,0.054,0.031
CALB1 (UniProt P05937),0.001,0.009,-0.068,0.026,-0.045
CASP2 (UniProt P42575),-0.039,0.016,-0.01,-0.039,0.027
CDK2AP2 (UniProt O75956),0.026,-0.017,–,0.012,–
COPS3 isoform 2 (UniProt Q9UNS2),0.009,–,0.04,–,0.2
CRLS1 (UniProt Q9UJA2),–,-0.005,-0.01,0.003,-0.034
C15orf41 (UniProt Q9Y2V0),–,0.081,-0.011,0.149,0.014
CDCA2 (UniProt Q69YH5),–,0.035,-0.003,-0.077,0.05
CEBPZOS (UniProt A8MTT3),-0.044,–,-0.022,–,-0.105
COMMD1 (UniProt Q8N668),0.099,–,0.162,–,0.007
COX17 (UniProt Q14061),–,0.12,-0.073,-0.085,0.022
C5orf30 (UniProt Q96GV9),–,–,-0.417,–,–
CCNT2 (UniProt O60583),–,–,0.061,–,–
CHAF1A (UniProt Q13111),0.045,-0.026,–,-0.045,–
CASP8 isoform 9 (UniProt Q14790),-0.013,–,0.033,–,0.052
CPNE5 (UniProt Q9HCH3),–,-0.16,0.146,-0.035,–
COX7C (UniProt P15954),-0.023,–,-0.079,–,-0.073

Target,log2 fold change [1],log2 fold change [2],log2 fold change [3],log2 fold change [4],log2 fold change [5]
CAB39L (UniProt Q9H9S4),0.088,–,0.285,–,0.201
C6orf120 (UniProt Q7Z4R8),-0.018,–,-0.038,–,0.37 (active)
CKS2 (UniProt P33552),-0.084,–,-0.08,–,–
CFAP47 (UniProt Q6ZTR5),0.068,–,–,–,0.173
CNN1 (UniProt P51911),–,0.228,-0.004,0.156,-0.063
CD84 (UniProt Q9UIB8),–,0.167,-0.079,0.086,–
COG2 (UniProt Q14746),–,0.063,0.141,-0.004,–
C22orf39 (UniProt Q6P5X5),0.126,0.145,-0.06,-0.037,–
CLCN5 isoform 2 (UniProt P51795),–,0.028,0.024,-0.053,-0.023
CRTC1 isoform 2 (UniProt Q6UUV9),-0.036,–,0.046,–,0.018
CASP9 (UniProt P55211),–,-0.045,0.05,0.12,0.102
CHST10 (UniProt O43529),0.004,-0.064,-0.052,0.044,–
CRTC2 (UniProt Q53ET0),0.006,–,0.052,–,-0.075
C19orf54 (UniProt Q5BKX5),–,-0.014,0.004,0.114,0.059
COMMD3-BMI1 (UniProt R4GMX3),–,-0.114,0.002,0.154,–
CAV2 (UniProt P51636),0,–,-0.046,–,–
CHPT1 (UniProt Q8WUD6),–,0.003,-0.198,0.11,–
CLASP2 (UniProt O75122),0.059,0.117,–,-0.222,–
CDK19 (UniProt Q9BWU1),–,0.035,0.021,0.019,0.05
CA1 (UniProt E5RIF9),-0.021,–,0.143,–,0.187
C1D (UniProt Q13901),-0.019,–,0.074,–,0.028
